Compound activity (PubChem BioAssay)
Only some compounds are listed: those with a hit (about 2.4% of all), similar ones and a draw of the others.
Pol eta inh = inhibitors of human DNA polymerase eta. Q9Y253. recombinant Pol eta, fluorescent DNA replication assay. Potency, µM (doses to about 114 µM), usual class: inhibitors. actives 1.2% (n = 390,000). AID 588591
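Fluorescent replication assay: 50 nM final substrate added after a 15 min room-temperature compound preincubation with 10 nM enzyme. Signal taken at 0 min and again at 10 min.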
Pol beta inh = inhibitors of human DNA polymerase beta; P06746; Pol beta primer extension/strand displacement, fluorescence kinetic; Potency, µM (highest dose often 114 µM), actives largely listed as inhibitors; actives 1.3% (n = 340,000)
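Homogeneous kinetic assay of primer extension and strand displacement by 10 nM Pol beta, preincubated 15 min at room temperature with compound before 50 nM substrate (final) was added. Read at 0 and 10 min; four-parameter Hill fit.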
TDP1 block = blocks human tyrosyl-DNA phosphodiesterase 1; Q9NUW8; recombinant TDP1, AlphaScreen DNA substrate cleavage; Potency, µM (titrated, usually from 130 µM), usual class: inhibitors; actives 0.28% (n = 350,000); also: nearly all actives have a fitted effect of over 40% in size
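E. coli-derived human Tdp1, 1 nM final. Cpd preinc 15 min RT; substrate 15 nM final, 5 min RT; AS bead mix 10 ug/ml final, 10 min RT. Signal loss = tyrosine-FITC cleavage. No-enzyme wells = max signal.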
Pol iota inh = inhibitors of human DNA polymerase iota; Q9UNA4; actives 1% (n = 390,000); Pol iota fluorescent replication assay, 10 min; Potency, µM (highest dose often 115 µM), most hits filed as inhibitors
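Pol iota at 10 nM preincubated 15 min with compounds at room temperature; reaction started with fluorescent substrate, 50 nM final. Fluorescence read kinetically at 0 and 10 min; buffer-only wells as negative control.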
Pol kappa inh = blocks human DNA polymerase kappa activity; Q9UBT6; purified Pol kappa, fluorescent DNA synthesis assay, 10 min; Potency, µM (top dose mostly 107 µM), hits mostly inhibitors; actives 0.53% (n = 400,000)
Target sequence (Q9UBT6 whole entry, looked up): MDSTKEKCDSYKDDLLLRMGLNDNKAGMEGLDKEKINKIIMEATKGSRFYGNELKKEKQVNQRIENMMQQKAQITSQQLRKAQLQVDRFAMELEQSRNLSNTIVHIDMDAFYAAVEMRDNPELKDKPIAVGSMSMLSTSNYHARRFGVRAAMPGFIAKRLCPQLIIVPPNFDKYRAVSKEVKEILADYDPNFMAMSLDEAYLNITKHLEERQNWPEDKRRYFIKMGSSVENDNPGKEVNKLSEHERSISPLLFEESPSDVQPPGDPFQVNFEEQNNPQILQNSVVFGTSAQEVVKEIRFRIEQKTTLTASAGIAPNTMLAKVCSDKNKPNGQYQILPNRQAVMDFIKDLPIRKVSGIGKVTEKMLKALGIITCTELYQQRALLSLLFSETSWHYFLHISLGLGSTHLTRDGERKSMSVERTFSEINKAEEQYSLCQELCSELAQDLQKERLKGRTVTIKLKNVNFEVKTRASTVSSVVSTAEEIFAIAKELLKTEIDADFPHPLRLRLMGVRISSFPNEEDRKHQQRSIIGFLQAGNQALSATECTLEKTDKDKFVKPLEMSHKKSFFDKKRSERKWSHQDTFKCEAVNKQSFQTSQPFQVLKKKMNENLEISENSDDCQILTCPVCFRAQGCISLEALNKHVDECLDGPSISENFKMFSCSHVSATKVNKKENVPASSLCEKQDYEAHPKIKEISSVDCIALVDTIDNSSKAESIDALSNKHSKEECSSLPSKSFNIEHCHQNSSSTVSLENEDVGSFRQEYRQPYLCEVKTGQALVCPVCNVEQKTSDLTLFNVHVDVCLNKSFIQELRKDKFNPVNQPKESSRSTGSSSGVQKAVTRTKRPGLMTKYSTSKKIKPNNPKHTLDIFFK
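10 nM Pol kappa preincubated 15 min at room temperature with compounds, then reaction started with substrate at 50 nM final. Fluorescence read kinetically at 0 and 10 min; buffer-only wells served as negative control.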
Numbers stand for hits; – = inactive; ? = inconclusive; · = no result shown; ! = not confirmed by another sample; [ ] = remark or other dose. Calls follow the shape of the dose curve; as a rule, active = well fitted curve in the direction sought with a large enough effect; inconclusive = small, poorly fitted or top-dose-only effect, or another doubt; inactive = no such curve, though single readings can be large; an effect the other way counts as inactive or inconclusive.

SMILES | Pol eta inh | Pol beta inh | TDP1 block | Pol iota inh | Pol kappa inh
COc1ccc(/C=C(\C#N)c2nc3ccccc3[nH]2)cc1O | 79.4µM | 25.1µM | · | ? | –
CCOC(=O)/C=C1\CN(Cc2ccc(OC)cc2)S(=O)(=O)c2ccc(C(F)(F)F)cc21 | · | · | · | ? | –
Cc1ccccc1Nc1nc(N)nc(COC(=O)c2ccc([N+](=O)[O-])o2)n1 | 89.1µM | · | – | ? | –
CC(=O)C1=C(c2ccc(F)cc2)N(C(C)=O)n2c(nnc2C2CCCCC2)S1 | – | – | – | – | –
CCN(CC)C(=O)COc1ccc(N(C)S(=O)(=O)c2ccc(NC(C)=O)cc2)cc1 | – | – | · | – | –
c1ccc(Nc2nc(NCc3ccco3)nc3nccnc23)cc1 | · | · | 50µM | – | –
Cc1nc(SCC(=O)Nc2cc(C(N)=O)cc(C(N)=O)c2)c2c(C)c(C)sc2n1 | – | – | 10µM | ? | –
Cc1cccc(NC(=O)CNC(=O)c2ccc3nc[nH]c3c2)c1C | 13µM | · | – | ? | ?
c1ccc(-c2cc(-c3nn4c(-c5ccco5)nnc4s3)c3ccccc3n2)cc1 | ? | – | – | ? | ?
CCOc1ccc(CC(=O)NCCc2csc(-c3ccc(Cl)cc3)n2)cc1 | – | – | – | – | –
O=S1(=O)NCC23CCC(CC21)O3 (stereo not drawn) | · | · | – | – | –
CC1C=CC=CC=CC=CC=CC=CC=CC(OC2OC(C)C(O)C(N)C2O)CC2OC(O)(CC(O)CC(O)C(O)CCC(O)CC(O)CC(=O)OC(C)C(C)C1O)CC(O)C2C(=O)O (stereo not drawn) | 0.89µM | · | · | 1.3µM | 18µM
CCOc1[nH]c(/N=C/c2ccccc2)c(C#N)c1C#N | · | · | – | ? | –
Cc1cc(-c2nc3ncccc3o2)ccc1NC(=O)c1ccc([N+](=O)[O-])o1 | 50µM | · | · | 3.5µM | –
CCCCC1(C)OC(=O)C(=Cc2ccc(SC)cc2)C(=O)O1 (stereo not drawn) | – | ? | – | – | –
COc1ccc(C(=O)COC(=O)c2ccc3c(c2)NC(=O)CS3)c(OC)c1 | ? | · | –[0.505 µM] | 39.8µM | ?
O=C(N/N=C/c1cc(O)ccc1Br)c1cccnc1 | – | – | · | – | –
Cc1ccc2nc(NC(=O)c3ccco3)sc2c1 | – | – | – | – | –
O=C(N/N=C/c1cc(Cl)cc([N+](=O)[O-])c1O)c1cc(-c2ccccn2)nc2ccccc12 | 79µM | – | · | – | –
O=C(NCCNCc1ccccc1)c1ccco1 | 50µM | · | · | 20µM | ?
C#CCNC(=O)C1=C[C@H](c2ccc(C#C)cc2)C[C@H](OCc2ccc(CO)cc2)O1 | 45µM | · | · | ? | ?
COc1cc(/C=N\NC(=O)c2ccc(-c3ccccc3)cc2)cc(Br)c1O | ? | 40µM | – | ? | –
Cc1ccc(C2=Nc3ccccc3NC(c3ccncc3)=N2)cc1 | · | – | – | – | –
CC[C@H](C)[C@H](NC(=O)[C@H](CCC(=O)O)NC(=O)CNC(=O)[C@@H](NC(=O)[C@H](CCC(=O)O)NC(=O)[C@H](CCC(=O)O)NC(=O)[C@H](CC(C)C)NC(=O)CNC(=O)[C@@H]1CCCN1C(=O)[C@H](CCC(=O)O)NC(=O)[C@@H](N)[C@@H](C)O)C(C)C)C(=O)N[C@@H](CCC(=O)O)C(=O)N[C@@H](CCC(N)=O)C(=O)N[C@@H](CCCCN)C(=O)N[C@@H](CCC(N)=O)C(=O)N[C@@H](CC(C)C)C(=O)N[C@@H](CCC(N)=O)C(=O)O | · | · | – | · | –
Cc1ccccc1C(=O)N1CCC(C(=O)N2CCN(c3ncccn3)CC2)CC1 | – | · | – | – | –
SMILES | Pol eta inh | Pol beta inh | TDP1 block | Pol iota inh | Pol kappa inh
N#Cc1c(-c2ccco2)nc(SCC(=O)Nc2cccc(Cl)c2)[nH]c1=O | ? | 56.2µM | – | ? | –
Cc1ccc(CN2C(=O)C(=O)c3cc(Br)cc(C)c32)cc1 | – | – | – | – | –
O=C(O)c1ccc(N2C(=O)/C(=C/C=C/c3ccccc3)SC2=S)cc1 | 50.1µM | ? | – | ? | –
Cc1ccc(N2CCN(S(=O)(=O)c3nnc(NC(=O)c4ccco4)s3)CC2)cc1 | 79.4µM | ? | · | – | –
COc1ccc(NC(=O)c2ccc3c(c2)NC(=O)CS3)cc1 | – | · | – | – | –
CC(C)(C)OC(=O)CN1C(=O)NC(Cc2c[nH]c3ccccc23)C1=O (stereo not drawn) | – | ? | · | – | –
COc1cc2c(cc1OC)C1O[C@](c3ccsc3)(C2)Oc2cc(-c3ccccc3)oc(=O)c21 | · | 13µM | · | · | ·
CCC(C(=O)Nc1cc(-c2cn3cccnc3n2)ccc1C)c1ccccc1 (stereo not drawn) | – | 40µM | – | – | –
CC1=C(/C=C/C(C)=C\C=C\C(C)=C\C(=O)O)C(C)(C)CCC1 | · | · | – | · | –[19.4 µM]
CC(C)Sc1oc(-c2ccco2)nc1S(=O)(=O)c1ccc(F)cc1 | 70.8µM | 28.2µM | – | ? | ?
CC(/C=C1\SC(=S)N(C(C(=O)O)c2ccccc2)C1=O)=C\c1ccccc1 (stereo not drawn) | 89.1µM | – | – | ? | ?
O=C(NNC(=O)c1cccs1)c1ccc(F)cc1 | – | – | – | – | –
CC(C)CCCC(C)CCCC(C)CCCC(C)C(=O)O (stereo not drawn) | · | · | – | · | 29.9µM
C=CCn1c(COc2ccc(F)cc2)nnc1SCC(=O)NC(=O)NCc1ccco1 | ? | 25µM | – | 50µM | ?
C=CCNS(=O)(=O)c1cc2c3c(c1)CCN3C(=O)CC2 | – | – | – | 28µM | 79µM
CC(=O)C[n+]1cccc(Br)c1 | · | · | · | – | –
CCN(c1ccccc1)S(=O)(=O)c1ccc2[nH]cc(C(=O)N3CCOCC3)c(=O)c2c1 | ? | ? | 50µM | ? | –
CCOC(=O)c1c(N)sc(N)c1C(=O)OCC | – | – | – | – | –
CC(=O)Nc1ccc(NC(=O)CSc2ccc(-c3ccco3)nn2)cc1 | – | 39.8µM | – | ? | –
O=C(O)c1ccc(N=Cc2c(O)ccc3ccccc23)cc1 | – | – | · | 13µM | –
COc1ccc(S(=O)(=O)O)cc1P(=O)(c1ccccc1)c1ccccc1 | – | – | · | – | –
CN(Cc1ccco1)c1ccnc(-c2cccnc2)n1 | · | · | · | · | 25µM
CCOc1ccccc1NS(=O)(=O)c1c(-c2ccc(C)cc2)csc1C(=O)OC | – | – | – | – | –
CC(C)CCCC(C)CCCC(C)CCCCC(C)CCCC(C)CCCC(C)C (stereo not drawn) | · | · | – | · | –
O=C(C[n+]1ccncc1)c1ccc(Br)cc1 | · | · | · | – | –
SMILES | Pol eta inh | Pol beta inh | TDP1 block | Pol iota inh | Pol kappa inh
Cc1c(OCC(=O)N[C@@H](Cc2c[nH]c3ccccc23)C(=O)O)ccc2c1oc(=O)c1ccccc12 | 79µM | – | · | – | –
N#Cc1c(Cl)nc(N/N=C/c2ccccc2)c(Cl)c1Cl | – | 20µM | – | – | –
COc1ccc2c(c1)sc1ncc(C(=O)NCc3ccccc3F)c(=O)n12 | – | – | – | – | –
Cc1ccc(C(=O)Nc2nnc(S(=O)(=O)N3CCCc4ccccc43)s2)cc1 | 89.1µM | ? | – | – | –
Cc1ccccc1-c1noc(-c2ccc(N3CCN(c4ccccc4)CC3)c([N+](=O)[O-])c2)n1 | – | – | – | – | –
N#CN1CCC(NS(=O)(=O)c2ccc(F)cc2)CC1 | · | · | – | · | ·
O=Cc1ccccc1C=O | · | · | · | · | 24µM
Cc1cccc(N=C2CSC(=O)N2)c1 | – | – | – | – | –
COc1cc([N+](=O)[O-])ccc1-c1ccc(/C=N/NC(N)=O)o1 | – | ? | · | 89µM | –
